The sample as a whole holds a higher share of hits than the screen did.
TTR transcr act = TTR transcription activators in neuroblastoma reporter cells, primary screen, cell-based, luminescence, SH-SY5Y, TTR promoter Gaussia luciferase; 100% = recombinant luciferase protein wells; activation, % at 16.7 µM; 92,000 tested, 1.3% active;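 active = activation above the mean of all tested compounds plus 3 SD, cut at about 9.5% in these data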;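 note: cells exposed to compounds for one day before reading; 0% = median of all test compound wells on the plate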
TTR inh HuH7 = TTR promoter reporter inhibitors in hepatoma cells, counter-screen for TTR transcription activator project, cell-based, luminescence, HuH7 hepatoma. shares compounds with TTR transcr act. inhibition, % at 16.7 µM. 1,100 tested, 4% active. HuH7 TTR promoter-Gaussia luciferase reporter;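 active = average inhibition above the solvent-only control wells' mean plus 3 SD, cut at about 15% in these data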;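 note: 0% = cells with DMSO only and 100% = cells with inhibitor control FD; inhibitors lower well luminescence so higher value means more inhibition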
TTR up confirm = TTR transcription activators, retest, confirmation, cell-based, luminescence, SH-SY5Y, triplicate; shares compounds with TTR transcr act; SHSY5Y TTR promoter Gaussia luciferase; 100% = purified Lucia enzyme wells, no cells; 1,100 tested, under 10 active; activation, % at 16.7 µM; AID 1117280, 2014;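 active = mean activation above a set limit taken from the earlier primary screen, cut at about 11% in these data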;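 note: 0% = DMSO-treated cells and 100% = recombinant Lucia luciferase without cells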
* marks the source's active call; other numbers are inactive results.

SMILES | TTR transcr act | others
CC1CCC(=O)N(CCSc2ccccc2)CC1 (configuration not stated) | -3
O=C(NCc1ccccc1)c1onc(CSc2ccc(F)c(F)c2)c1C(=O)NCc1ccccc1 | -3
CCOC(=O)[C@H]1[C@H]2COc3ccc(C)cc3[C@@H]2N2C(=O)c3cc(OC)c(OC)cc3NC(=O)[C@@]12C | 1
COC(=O)c1ccc2nccnc2c1 | 0
C=CCC[C@@H](Cc1ccc(F)cc1)C(=O)OC[C@H](Cc1c[nH]c2ccccc12)NC(=O)[C@@H](CC=C)CC(=O)N[C@H](CO)Cc1ccccc1 | -4
CCCNC(=O)Cn1c(-c2ccc(F)cc2)cc(C(=O)OCC)c1C | 1
NC(=O)c1c(NC(=O)CN2C(=O)NC(Cc3ccccc3)C2=O)sc2c1CCC2 (configuration not stated) | 0
Cc1ccc(CNC(=O)O[C@H]2CC[C@@]34CCCN3C(=O)CCC[C@H]4C2)o1 | 1
CC(C)(C)c1ccc(S(=O)(=O)N2CCN(Cc3cc4c(cc3O)OCO4)CC2)cc1 | 15* | TTR inh HuH7=-7;TTR up confirm=1
CCOc1cccc(CN2CCCC(CNC(=O)c3cccc(OC)c3OC)C2)c1 (configuration not stated) | 3
O=C(Cc1cccc(NC(=O)C2CCCN(C(=O)C3CC3)C2)c1)Nc1ccc(C(=O)N2CCCCC2)cc1 (configuration not stated) | 1
CCCCNC(=O)c1cc(S(=O)(=O)N2CCCCC2)oc1C | 0
COC(=O)[C@@]12CCCCC=C1N(CCc1ccc(Cl)cc1)C(=O)[C@H]2CC(=O)NCC12CC3CC(CC(C3)C1)C2 | -1
O=C(CN1C(=O)COc2ccc(S(=O)(=O)N3CCCCC3)cc21)NCc1ccccc1Cl | 0
Cc1cc(SCC(=O)O)nc2ccccc12 | 30* | TTR inh HuH7=-2;TTR up confirm=1
CC(C(=O)NC1CCCCC1)N(Cc1ccc(F)cc1)C(=O)c1snc(C(N)=O)c1N (configuration not stated) | 2
O=S(=O)(NCCN1CCOCC1)c1cccc(C(F)(F)F)c1 | 1
CCCn1c(N)c(N(CCOC)C(=O)c2cccc(F)c2)c(=O)[nH]c1=O | -1
Cc1c(C(=O)N2CCCCC2)c(S(=O)(=O)NCCc2ccc(Cl)cc2)c(C)n1C | 1
Cn1c(=O)c2c(nc(CN3CCc4ccccc4C3)n2Cc2ccccc2)n(C)c1=O | -3
CC1(C)O[C@H]2CC(=O)OC[C@]23[C@H]2CC[C@@]4(C)[C@H](c5ccoc5)OC(=O)[C@H]5O[C@]54[C@]2(C)[C@@H](O)C[C@@H]13 | -2
Cc1ccc(N(C(=O)c2snc(C(N)=O)c2N)C(C(=O)NC2CCCC2)c2ccco2)cc1 (configuration not stated) | -3
CC(=O)Nc1ccc2nc(CN3CCN(CC=C(C)C)C(CCO)C3)ccc2c1 (configuration not stated) | 67* | TTR inh HuH7=-6;TTR up confirm=1
CCOCCCNC(=O)c1cn(C)c2ccc(S(=O)(=O)N3CCCC3)cc2c1=O | -1
O=C(Nc1ccc(C(O)(C(F)(F)F)C(F)(F)F)cc1)c1ccc(F)cc1F | 0
SMILES | TTR transcr act | others
CS(=O)(=O)c1sc(C#N)c2c1C(=O)CC(c1ccccc1)C2 (configuration not stated) | -6
O=C(Cc1ccccc1)c1c[nH]c(C(=O)NCc2ccncc2)c1 | 2
Cc1ccc(NC(=O)CSC(C)C(=O)NCCc2ccccn2)cc1 (configuration not stated) | 4
Cc1nnc(SCc2ccc(Cl)cc2)nc1/C=C/N(C)C | 9.7* | TTR inh HuH7=17*;TTR up confirm=-2
O=C(NNC1CC(=O)N(c2ccc(Cl)cc2)C1=O)c1ccccn1 (configuration not stated) | -1
O=C(N[C@@H](Cc1ccccc1)C(=O)O)c1cccs1 | 2
O=C(O)c1c2c(nc3ccc(S(=O)(=O)N4CCC(C(=O)NCc5ccccc5Cl)CC4)cc13)CCCC2 | -2
Fc1ccccc1NC(=S)N1CCN(Cc2ccccc2)CC1 | -3
CCN1C(=O)[C@@H]2[C@@H]3CN(S(=O)(=O)c4ccc(C)cc4)[C@@H](c4ccccc4F)[C@@H]3C(=O)C[C@@H]2C1=O | -1
C/C(=N\Nc1nc2ccccc2s1)c1ccc2c(c1)OCO2 | 11* | TTR inh HuH7=11;TTR up confirm=1
O=C(COC(=O)c1ccc(O)cc1)Nc1cc(S(=O)(=O)N2CCOCC2)ccc1Cl | -1
O=C(NN1CCN(Cc2ccccc2)CC1)c1ccc(Cl)cc1 | 1
O=C(NCc1ccc(OC(F)(F)F)cc1)c1cc(-c2ccccc2)nn1CC1CC(c2cccnc2)=NO1 (configuration not stated) | 0
CC(C)OC(=O)N(C)C[C@H]1OCc2cnnn2CCCC(=O)N([C@H](C)CO)C[C@@H]1C | 1
Cc1csc(NC(=O)CCc2c(C)nc3cc(-c4ccc(Cl)cc4)nn3c2C)n1 | 1
COc1cc(OC)c2ccc(=O)oc2c1C(CC(=O)N1CCOCC1)c1ccc2c(c1)OCO2 (configuration not stated) | 14* | TTR inh HuH7=0;TTR up confirm=-1
Cc1cccc(C)c1NC(=O)CNC(=O)C1CCCN(C(=O)c2ccc(Cl)cc2)C1 (configuration not stated) | 26* | TTR inh HuH7=-7;TTR up confirm=-1
COC(=O)[C@]12C[C@H](CC(=O)NCc3cccc(C(F)(F)F)c3)C(=O)N(CCc3ccc(OC)c(OC)c3)C1=C[C@H](C1CCCC1)O[C@@H]2C | 0
COc1ccc(OC)c(/C=C2\SC(=S)N(C(C(=O)O)c3ccccc3)C2=O)c1 (configuration not stated) | 16* | TTR inh HuH7=11;TTR up confirm=-1
CCOC(=O)c1c(-c2ccccc2)csc1NC(=O)C(C)NCCCN1CCOCC1 (configuration not stated) | 13* | TTR inh HuH7=-27;TTR up confirm=0
CC(=O)Nc1ccc(S(=O)(=O)NCCC(=O)Nc2ccc(C)cn2)cc1 | 1
CC(C)NCCOCCOc1ccc(Cl)cc1Br | 0
CNC(=O)CCN(Cc1ccco1)S(=O)(=O)c1ccc(OC)c(OC)c1 | 1
COC(=O)Cn1c(=O)c(C)nc2ccccc21 | 0
CN1CCC(N(C)C(=O)c2ccc(Cl)c(S(=O)(=O)Nc3cc(Cl)ccc3Cl)c2)CC1 | -1
SMILES | TTR transcr act | others
COc1cccc(COC(=O)C2CC(=O)N(Cc3ccco3)C2)c1OC (configuration not stated) | -1
CCCc1cc(C(=O)Nc2ccc(C(=O)c3ccc(C)cc3)cc2)n(C)n1 | -1
Cc1c(C2(O)CCCCC2)[nH]c2cnccc12 | 1
Cc1ccccc1-c1cc(C(=O)NCc2cccc(Br)c2)nn1CC1CC(c2cccc([N+](=O)[O-])c2)=NO1 (configuration not stated) | 0
CCn1cnc2c1c(=O)n(CC(=O)Nc1ccc3c(c1)OC(F)(F)O3)c(=O)n2Cc1ccccc1 | 0
CC(C)C[C@H]1CNC(=S)N1CC1CCCN1C[C@H](CC(C)C)N1C[C@H](Cc2ccc(O)cc2)N(CC2CCCCC2)C1=S (some centres not stated) | -2
CC1CCc2[nH]c3ccc(C(=O)N(C)CC(=O)Nc4ccccc4Br)cc3c2C1 (configuration not stated) | 31* | TTR inh HuH7=-42;TTR up confirm=0
CCCCCc1c(-c2ccccc2OC)ncn1CCc1ccccc1OC | -5
COc1cc(-c2ccccc2)nc2ccccc12 | 0
C[C@H](CO)N1C[C@H](C)[C@H](CN(C)Cc2ccc(Oc3ccccc3)cc2)Oc2cc(Br)ccc2S1(=O)=O | 13* | TTR inh HuH7=-7;TTR up confirm=-1
CN(C)c1cccc(CNC(=O)c2csc([C@@H]3C[C@H](O)[C@@H](CO)O3)n2)c1 | -1
C=CCn1c(=O)c2c(nc3n2CCCN3CCc2ccccc2)n(C)c1=O | 0
CCN(C(=O)c1cc(S(=O)(=O)N2CCCCC2)c[nH]1)c1ccc(OC)cc1 | 2
CC12COC3(C(=O)NCCc4ccccc4)CC1CCC32C (configuration not stated) | 3
Cc1ccccc1-n1c(SCC(=O)Nc2ccccc2)nc2nc3c(cc2c1=O)CCCC3 | 13* | TTR inh HuH7=-15;TTR up confirm=-1

Screening results as filed in PubChem.
